# RecA splice inh: blocks M. tuberculosis RecA intein splicing. P9WHJ3. cell-free RecA intein splicing, fluorescence. inhibition, % (no concentration beside the values). 290,000 tested, 0.75% active; in the data active means inhibition above about 30%;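 further: 0% = vehicle wells and 100% = reference inhibitor control wells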
# GDH-TPI inh: inhibits GDH-TPI coupling enzymes, artifact for Mtb FBA screen; GDH-TPI coupled enzyme counterscreen, NADH absorbance; inhibition, % at 4.8 µM; 360,000 tested, 1.2% active; AID 588335;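 further: 0% = DMSO wells and 100% = wells lacking the enzyme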
# Mtb FBA inh: inhibitors of M. tuberculosis fructose-bisphosphate aldolase; 360,000 tested, 2.3% active; AID 588726; P9WQA3; purified M. tuberculosis FBA, fluorescence read-out; inhibition, % at 1 µM; in the data active means inhibition above about 27%;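 further: 0% = vehicle and 100% = reference inhibitor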
# Target sequence (P9WQA3 whole entry, looked up): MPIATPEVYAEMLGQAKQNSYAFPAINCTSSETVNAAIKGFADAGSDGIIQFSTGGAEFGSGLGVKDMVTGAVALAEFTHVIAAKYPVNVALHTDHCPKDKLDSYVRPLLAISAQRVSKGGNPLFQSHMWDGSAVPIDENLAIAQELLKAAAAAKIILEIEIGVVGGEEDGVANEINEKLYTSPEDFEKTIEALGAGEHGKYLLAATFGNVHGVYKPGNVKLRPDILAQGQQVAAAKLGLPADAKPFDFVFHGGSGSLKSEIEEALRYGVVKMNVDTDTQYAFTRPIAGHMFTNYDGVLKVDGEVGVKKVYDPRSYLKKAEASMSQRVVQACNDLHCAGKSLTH
# CCHFV vOTU inh: CCHFV vOTU protease inhibition | inhibition, % at 11.5 µM | AID 651958 | 370,000 tested, 0.55% active | Pep-AMC fluorescence; further: 0% = vehicle wells with enzyme and 100% = no enzyme wells
# The depositor's hits bear a star; . = no result given; + = active, no number. Hits are enriched below; roughly 4.2% of the tested compounds scored in any of these assays. Unless noted, no stated cut-off is given here; in the data, active means inhibition above about 30%; inactive means the rest.
SMILES,RecA splice inh,GDH-TPI inh,Mtb FBA inh,CCHFV vOTU inh
COc1ccc2cc3cc(C(=O)NCc4cccnc4)oc3nc2c1,-1.2,22.7,+,-284.5
CCC(=O)N(c1ccccc1)C1CCN(C(=O)C(Cc2ccccc2)NC(C)=O)CC1 (centres undefined),.,.,.,-8.0
O=C(CN1C(=O)c2ccccc2C1=O)NC(Cc1ccccc1)C(=O)O (centres undefined),.,-1.4,-3.3,-2.8
COc1cc(F)cc(-c2ccc3c(c2)c(C#Cc2ccsc2)c(-c2cc(OC)cc(OC)c2)n3C)c1,.,31.4*,13.9,1.1
CCSc1nc2c(c(=O)[nH]1)C(c1ccccn1)C1=C(CC(C)(C)CC1=O)N2 (centres undefined),-3.8,11.7,124.0*,-92.0
Cc1ccc(NC(=O)CCS(=O)(=O)c2ccc3nc(C)sc3c2)c(C)c1,.,-5.0,3.0,1.2
COCCNc1cc(C)nc2c3c(C)cc(C)nc3nn12,-327.5,4.5,+,-313.0
O=C(C[C@H]1C[C@H]2c3cc(NS(=O)(=O)c4ccc(F)cc4)ccc3O[C@H]2[C@H](CO)O1)NCc1ccncc1,.,3.3,5.6,0.6
CS(=O)(=O)N1CCC[C@]2(CC[C@@H](CCC#N)O2)C1,.,.,.,0.4
Cc1ccc(S(=O)(=O)c2c(N)n(CCCN(C)C)c3nc4ccccc4nc23)cc1,-40.3,42.1*,127.6*,-187.5
COc1ccc(-n2nc3cc(C)c(NC(=O)CC(C)C)cc3n2)cc1,-5.1,.,.,.
COc1cccc(Oc2c(C)oc3c(CN4CCCC4)c(O)ccc3c2=O)c1,-4.2,23.2,172.5*,-286.7
CCCCN1C=C(C(=O)OC)C(c2ccccc2Cl)C(C(=O)OC)=C1,-94.6,-2.2,171.2*,-49.5
C=C(C)Cn1c2ccc(NC(=O)NCC)cc2c(=O)n1C,.,7.1,+,-252.6
CC(C)c1ccc2oc(-c3ccc(N)cc3)nc2c1,1.4,28.9,191.2*,-72.9
CN(C(=O)COC(=O)c1ccc2c(c1)OCO2)c1c(N)n(Cc2ccccc2)c(=O)[nH]c1=O,0.1,-2.8,0.9,7.3
COCCNC(=O)c1cccc(Nc2nc(-c3ccccc3)c3cc(Cl)ccc3n2)c1,-1.7,12.4,-2.6,5.9
Cc1cc(=O)oc2c(CN3CCN(CCO)CC3)c(O)ccc12,-41.0,11.4,+,-331.6
CCOC(=O)[C@]12CCCC=C1N(Cc1ccc3c(c1)OCO3)C(=O)[C@H](CC(=O)N1CCN(C(=O)C3CC3)CC1)C2,.,.,.,-2.4
COC(=O)[C@]1(C)N[C@H](CN(C)C(=O)C2CCCCC2)[C@@H]2C(=O)N(C)C(=O)[C@@H]21,.,4.7,3.5,7.3
N#Cc1c(NC(=O)c2cc(C3CC3)on2)sc2c1CCC2,-2.2,33.6*,1.2,6.7
CCCCCn1c(=NC(C)=O)c(C#N)cc2c(=O)n3ccccc3nc21,-315.2,12.7,133.1*,-75.1
O=C1c2ccccc2-c2nccnc21,21.3,-5.9,20.4,8.4
Oc1ccc(C(=Nc2ccccc2)c2ccccc2)c(O)c1,.,44.9*,-2.0,24.3
O=C(CN1CCN(C(=O)c2cccc(-n3cnnn3)c2)CC1)Nc1ccccc1Cl,.,-1.4,-0.1,5.1
SMILES,RecA splice inh,GDH-TPI inh,Mtb FBA inh,CCHFV vOTU inh
COC(=O)C1=CN(Cc2ccccc2)C=C(C(=O)OC)C1c1cc(F)ccc1F,-184.1,8.0,121.7*,-142.1
COC(=O)CSc1nc2sc3c(c2c(=O)n1-c1ccccc1)CCN(C)C3,13.0,30.4,16.6,-31.8
COC(=O)C1=CNC=C(C(=O)OC)C1c1ccccc1Cl,.,8.0,+,-257.5
Cc1ccc(C2=N/C(=C\N(C)C)C(=O)O2)cc1,-0.1,44.6*,-0.1,12.7
NC(Cc1ccccc1)c1csc(Nc2ccc(C(=O)NCCCO)cn2)n1 (centres undefined),.,20.4,-1.2,21.6
Cc1cc(OC(C)C(=O)NCC2CCCO2)cc(C)c1Cl (centres undefined),-6.1,-3.9,0.8,-9.2
COC(=O)[C@@]12C[C@@H](CC(=O)N3CCOCC3)C(=O)N(Cc3cccc4ccccc34)C1=CCC(C)(C)C2,.,.,.,5.2
Cc1cc(C(=O)Nc2c(F)cc(F)cc2Br)n(-c2ccccc2)n1,2.9,1.3,1.8,7.6
c1coc(-c2nc3nc4ccccc4nc3n2CC2CCCO2)c1 (centres undefined),-56.8,22.5,+,-219.7
O=C(Oc1ccc(Br)cc1C(=S)N1CCCCC1)c1cc([N+](=O)[O-])cc([N+](=O)[O-])c1,63.5*,4.3,-0.8,.
CC(=O)Nc1c(-c2ccc(F)cc2)nc2ncccn12,.,.,.,-46.4
COc1ccc(COC(=O)c2sc3nc4n(c(=O)c3c2C)CCC4)cc1,-6.0,0.0,-3.0,-7.7
Cn1c(C(=O)N2CCc3ccccc3C2)cc2c(=O)n3ccccc3nc21,-96.0,9.7,72.7*,-146.3
COC(CN(C(=O)CCl)C(C(=O)NC1CCCC(C)C1C)c1ccc(C)cc1)OC (centres undefined),44.9*,+,1.4,.
C/C(=N\NC(=O)c1cc2ccccc2cc1O)c1cc2ccccc2o1,-2.5,60.5*,-3.2,17.3
Cc1ccc(NC(=O)c2cnn(-c3ccccc3)c2NC(=O)c2ccco2)cc1,-1.0,11.3,181.0*,12.4
Clc1ccc([C@H]2OC[C@@]3(CNC4CCCCC4)CS[C@H](c4ccc(Cl)cc4)N23)cc1,.,.,.,10.0
O=C(Oc1ccc2c3c(c(=O)oc2c1)CCCC3)c1ccco1,9.9,-5.9,98.6*,-244.5
CCCC1C(C#N)=C(N)Oc2cc(C)n(C)c(=O)c21 (centres undefined),0.1,9.2,114.4*,-38.2
COc1ccc(N=c2oc3cc(O)ccc3cc2C(=O)NCC2CCCO2)cc1 (centres undefined),-75.5,21.9,190.2*,-103.2
Cc1cccc2c1-c1sc(C(=O)NCCCN3CCC(C)CC3)cc1CO2,-49.6,16.4,+,-360.0
COc1ccc(-c2c(C#Cc3ccsc3)c3cc(-c4ccc(C(N)=O)cc4)ccc3n2C)cc1,.,12.1,3.0,5.5
Nc1ccc(-c2nc3cc(N)ccc3s2)cc1,-16.9,15.2,17.7,-14.2
COc1ccc(CC(NC(C)=O)C(=O)NC2CCN(c3nc(C)cc(C)c3C#N)CC2)c(OC)c1 (centres undefined),-1.0,6.9,25.1,0.7
CCCN(CC(=O)Nc1ccccc1C)C(=O)CSc1ccccc1C,.,3.9,7.1,16.5
SMILES,RecA splice inh,GDH-TPI inh,Mtb FBA inh,CCHFV vOTU inh
CC(O)Cc1nsc(NC(=O)c2ccc(Br)o2)n1 (centres undefined),0.1,42.0*,-0.9,6.8
CCCCC1(C)Nc2ccccc2-c2nc3ccccc3n21 (centres undefined),-48.0,8.3,+,-276.2
CCOC(=O)[C@@H]1[C@H]2COc3ccccc3[C@@H]2N2C(=O)N(c3cccc(Cl)c3)C(=O)[C@@]12C,8.5,2.5,-0.1,-8.2
C[C@@H]1CCN(C2CC2)S(=O)(=O)c2ccc(N3CCC[C@@H]3C)cc2O1,.,.,.,-0.2
CC1CC(=Cc2ccc(N)cc2)C(=O)O1 (centres undefined),.,35.3*,-1.1,8.4
CCOc1ccc(N2C(=O)S/C(=C\c3cc(OC)c(OC)c(OC)c3)C2=O)cc1,0.4,7.7,-0.2,-3.3
O=c1[nH]c(=S)n(Cc2ccc(F)cc2)c(O)c1C=NCCCn1ccnc1,-0.4,31.0*,-1.6,9.6
CC1CCN(CCCNC(=O)c2cc3c(s2)-c2ccccc2OC3)CC1,-22.6,7.8,+,-385.6
COc1cccc(OCC(=O)N2CCC3(CC2)CC(=O)c2ccccc2O3)c1,0.3,0.3,9.2,8.0
O=[N+]([O-])c1cccc(-c2nnc(-c3ccc4c(c3)OCO4)o2)c1,-0.7,-1.1,2.1,3.6

# Compound activity (PubChem BioAssay)
